We go through 39 compounds from PubChem BioAssay (NCI).

About 83,000 compounds went through this panel and 20% of them were active in at least one assay; those are over-represented in the sample as a whole.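 48-hour exposure, single concentration, 96-well plates; percent growth endpoint where 0 means no net growth. Active: below 10.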 Values without a mark were called inactive. Active and inactive are the calls of the source.

The first experiment has as its system MALME-3M melanoma. In words: NCI-60 one-dose screen, 48 h (100 = growth as untreated, 0 = no growth, -100 = all killed). The conditions noted are these: 10 µM unless noted.
Take `O=C(NCc1ccco1)C1CCN(S(=O)(=O)c2ccc(Cl)cc2)CC1`: the growth was 54.6%.
Still for that read-out and setting: as for `C(=C\c1ccccc1)/CN1CCN(C(c2ccccc2)c2ccccc2)CC1`, the figure is 106%.
Same read-out and setting: as for `O=C(Nc1nc2ccccc2[nH]1)C(=O)Nc1nc2ccccc2[nH]1`, the figure is 91.4%; as for `Brc1ccccc1Nc1ccc2nnc(-c3ccncc3)n2n1`, 99.7%.
The same measure, in the same setting: as for `COC(=O)[C@@H]1CCCN1C(=O)[C@@H]1CCCN1C(=O)[C@@H](Cc1c[nH]c2ccccc12)NC(=S)Nc1cc(C(F)(F)F)cc(C(F)(F)F)c1`, the figure is 60.4%; as for `COc1ccc(C2OCC(C)(C)CO2)cc1OC`, 107%.
`O=c1[nH]c(=S)[nH]c(=O)n1Cc1cccc2ccccc12`: the growth is 97.3%.
As for `C=CC(=O)N1CC2(CCC(n3nc(-c4ccc(Oc5ccccc5)cc4)c4c(N)ncnc43)CC2)C1`, the growth is -70.7% (active).
On the same count and under the same terms, the same measure for `Cc1nc(NC(=O)COc2cccc(/C=C3\COc4ccccc4C3=O)c2)sc1C`: -68.1% (active); for `Cc1ccc(N=c2nc3sc4c(C)ccc(C)c4n3c(N)c2C#N)cc1`: 125%; for `CN1CCN(c2nc(-c3ccncc3)nc3sc4c(c23)CCCCCC4)CC1`: 76.8%.
The same measure, in the same setting: the same measure for `Nc1ccccc1-c1n[nH]c(=O)[nH]c1=O`: 106%; for `CCOC(=O)C1=C(C)N2C(=NC3=C(CCCC/C3=C\c3cc(OC)c(OC)c(OC)c3)C2c2cc(OC)c(OC)c(OC)c2)S1` (stereo not drawn): 51.8%.
The same measure, in the same setting: as for `Cc1cc(=O)[nH]n1-c1cc(Cl)ccc1N`, the figure is 108%; as for `COCCOC1=C(Cl)C(=O)c2ccccc2C1=O`, 96.4%.
As for `Cc1nn2c(-c3nc4ccc(Cl)cc4[nH]3)c(-c3ccc(F)cc3)nc2s1`, the growth is 128%.
As to `Oc1ccc(Cl)cc1CNc1nc2ccccc2[nH]1`, the growth was -56.4% (active).
For the compound `CN([N-]C(=O)CC(=O)[N-]N(C)C(=S)c1ccccc1)C(=S)c1ccccc1.[Cu+2]`, the growth is -90.3% (active).
The same measure, in the same setting: the same measure for `COc1ccc(-c2nc3sc(C)nn3c2-c2nc3cc(C)c(C)cc3[nH]2)cc1`: 88.3%.
On the same count and under the same terms, as for `Cc1ccc2c(c1)c(Sc1ccc(C(=O)NO)cc1)c1n2CN(C)CC1`, the figure is 26.6%.
As to `FC(F)(F)c1cc(CNc2ncc(Br)c(Cl)n2)cc(C(F)(F)F)c1`, the growth was 75.8%.
The same measure, in the same setting: as for `O=C1C(OCCOc2ccccc2)=C(OCCOc2ccccc2)C(=O)c2ccccc21`, the figure is 54.7%; as for `CC(=O)Nc1ccccc1-c1n[nH]c(=O)[nH]c1=O`, 89.6%; as for `N#Cc1ccc(C(F)(F)F)nc1N1CCC(C(=O)Nc2ccc(Cl)cc2)CC1`, 94.2%.
The same measure, in the same setting: as for `COc1cccc(Nc2nc(NCCO)c3ccccc3n2)c1`, the figure is 75.7%; as for `O=c1[nH]c(-c2ccccn2)nc2sc3c(c12)CCCCCC3`, 61.9%; as for `CC(=O)Nc1ccc(Sc2ccc([N+](=O)[O-])o2)cc1`, -16.5% (active).
On the same count and under the same terms, the same measure for `CN1CCc2c(c3ccccc3c3ccccc23)C1`: 53.4%; for `FC(F)(F)c1ccc2c(c1)n1cnnc1c1nncn21`: 106%; for `CC(C)OC1=C(Cl)C(=O)c2ccccc2C1=O`: 111%.
For `CCOC(=O)C(CC(c1ccccc1)N1CCCCC1)[N+](=O)[O-]` (stereo not drawn), the growth was 62%.
Still for that read-out and setting: the same measure for `CC[Si](CC)(CC)OC1[C@@H](O[Si](CC)(CC)CC)[C@@H](CNC(=O)NC)O[C@H]1n1cnc2c(NC(=O)Nc3ccccc3)ncnc21` (stereo partly drawn): 63.2%.
`Cc1ccc2nc(NC(=O)CSC(=S)N3CCN(C)CC3)sc2c1`: the growth was 108%.
Same read-out and setting: the same measure for `CCCOC(=O)c1ccc2c(c1)[N+](=O)C(C(=O)c1ccccc1)=C(C(F)(F)F)[N+]2=O`: -73.7% (active); for `CCOC(=O)C1=C(C)N2C(=NC3=C(CCCC/C3=C\c3ccccc3)C2c2ccccc2)S1` (stereo not drawn): 86.7%.
On to `Nc1c(Br)cc(Br)cc1-c1n[nH]c(=O)[nH]c1=O`, for which the growth was 98.4%.
On the same count and under the same terms, as for `c1ccc(-c2nc(N3CCOCC3)c3c4c(sc3n2)CCCCCC4)nc1`, the figure is 58.4%; as for `CC(C)(C)[Si](C)(C)OC1[C@@H](CNC(=O)NC(=O)CCl)O[C@@H](n2cnc3c(N)ncnc32)[C@H]1O[Si](C)(C)C(C)(C)C` (stereo partly drawn), -67.3% (active).
Still for that read-out and setting: as for `O=c1[nH]c(-c2ccncc2)nc2sc3c(c12)CCCCCC3`, the figure is 64%.

Another experiment has as its system MDA-MB-231 breast. The description is as above. The conditions noted are these: 10 µM unless noted.
Turning to `O=C(NCc1ccco1)C1CCN(S(=O)(=O)c2ccc(Cl)cc2)CC1`, the growth is 68.9%.
The same measure, in the same setting: the same measure for `C(=C\c1ccccc1)/CN1CCN(C(c2ccccc2)c2ccccc2)CC1`: 91.5%; for `O=C(Nc1nc2ccccc2[nH]1)C(=O)Nc1nc2ccccc2[nH]1`: 91%.
For the compound `Brc1ccccc1Nc1ccc2nnc(-c3ccncc3)n2n1`, the growth was 108%.
Same read-out and setting: as for `COC(=O)[C@@H]1CCCN1C(=O)[C@@H]1CCCN1C(=O)[C@@H](Cc1c[nH]c2ccccc12)NC(=S)Nc1cc(C(F)(F)F)cc(C(F)(F)F)c1`, the figure is 53.2%; as for `COc1ccc(C2OCC(C)(C)CO2)cc1OC`, 103%.
Same read-out and setting: the same measure for `O=c1[nH]c(=S)[nH]c(=O)n1Cc1cccc2ccccc12`: 106%.
Still for that read-out and setting: the same measure for `C=CC(=O)N1CC2(CCC(n3nc(-c4ccc(Oc5ccccc5)cc4)c4c(N)ncnc43)CC2)C1`: -31% (active); for `Cc1nc(NC(=O)COc2cccc(/C=C3\COc4ccccc4C3=O)c2)sc1C`: 0.962% (active).
For the compound `Cc1ccc(N=c2nc3sc4c(C)ccc(C)c4n3c(N)c2C#N)cc1`, the growth was 93.9%.
Still for that read-out and setting: the same measure for `CN1CCN(c2nc(-c3ccncc3)nc3sc4c(c23)CCCCCC4)CC1`: 49.2%; for `Nc1ccccc1-c1n[nH]c(=O)[nH]c1=O`: 113%; for `CCOC(=O)C1=C(C)N2C(=NC3=C(CCCC/C3=C\c3cc(OC)c(OC)c(OC)c3)C2c2cc(OC)c(OC)c(OC)c2)S1` (stereo not drawn): 71.9%.
The same measure, in the same setting: as for `Cc1cc(=O)[nH]n1-c1cc(Cl)ccc1N`, the figure is 124%; as for `COCCOC1=C(Cl)C(=O)c2ccccc2C1=O`, 34.8%.
The same measure, in the same setting: the same measure for `Cc1nn2c(-c3nc4ccc(Cl)cc4[nH]3)c(-c3ccc(F)cc3)nc2s1`: 116%; for `Oc1ccc(Cl)cc1CNc1nc2ccccc2[nH]1`: -24.1% (active); for `CN([N-]C(=O)CC(=O)[N-]N(C)C(=S)c1ccccc1)C(=S)c1ccccc1.[Cu+2]`: -89.5% (active).
Consider `COc1ccc(-c2nc3sc(C)nn3c2-c2nc3cc(C)c(C)cc3[nH]2)cc1`, for which the growth is 99.6%.
Turning to `Cc1ccc2c(c1)c(Sc1ccc(C(=O)NO)cc1)c1n2CN(C)CC1`, the growth is -32.2% (active).
Same read-out and setting: as for `FC(F)(F)c1cc(CNc2ncc(Br)c(Cl)n2)cc(C(F)(F)F)c1`, the figure is 121%; as for `O=C1C(OCCOc2ccccc2)=C(OCCOc2ccccc2)C(=O)c2ccccc21`, 70.5%; as for `CC(=O)Nc1ccccc1-c1n[nH]c(=O)[nH]c1=O`, 104%.
As to `N#Cc1ccc(C(F)(F)F)nc1N1CCC(C(=O)Nc2ccc(Cl)cc2)CC1`, the growth was 95.7%.
Same read-out and setting: as for `COc1cccc(Nc2nc(NCCO)c3ccccc3n2)c1`, the figure is 65.3%; as for `O=c1[nH]c(-c2ccccn2)nc2sc3c(c12)CCCCCC3`, 49.3%; as for `CC(=O)Nc1ccc(Sc2ccc([N+](=O)[O-])o2)cc1`, 58.6%.
Turning to `CN1CCc2c(c3ccccc3c3ccccc23)C1`, the growth was 59.6%.
`FC(F)(F)c1ccc2c(c1)n1cnnc1c1nncn21`: the growth is 104%.
Still for that read-out and setting: the same measure for `CC(C)OC1=C(Cl)C(=O)c2ccccc2C1=O`: 85.6%; for `CCOC(=O)C(CC(c1ccccc1)N1CCCCC1)[N+](=O)[O-]` (stereo not drawn): 86.6%; for `CC[Si](CC)(CC)OC1[C@@H](O[Si](CC)(CC)CC)[C@@H](CNC(=O)NC)O[C@H]1n1cnc2c(NC(=O)Nc3ccccc3)ncnc21` (stereo partly drawn): 97.4%.
Still for that read-out and setting: as for `Cc1ccc2nc(NC(=O)CSC(=S)N3CCN(C)CC3)sc2c1`, the figure is 110%; as for `CCCOC(=O)c1ccc2c(c1)[N+](=O)C(C(=O)c1ccccc1)=C(C(F)(F)F)[N+]2=O`, -90.4% (active).
Still for that read-out and setting: the same measure for `CCOC(=O)C1=C(C)N2C(=NC3=C(CCCC/C3=C\c3ccccc3)C2c2ccccc2)S1` (stereo not drawn): 107%; for `Nc1c(Br)cc(Br)cc1-c1n[nH]c(=O)[nH]c1=O`: 87.4%; for `c1ccc(-c2nc(N3CCOCC3)c3c4c(sc3n2)CCCCCC4)nc1`: 63.4%.
`CC(C)(C)[Si](C)(C)OC1[C@@H](CNC(=O)NC(=O)CCl)O[C@@H](n2cnc3c(N)ncnc32)[C@H]1O[Si](C)(C)C(C)(C)C` (stereo partly drawn): the growth is -76.8% (active).
On the same count and under the same terms, as for `O=c1[nH]c(-c2ccncc2)nc2sc3c(c12)CCCCCC3`, the figure is 62.1%.
